# From PubChem BioAssay AID1224853 (National Center for Advancing Translational Sciences (NCATS), 2016)
# Records with an inconclusive call do not appear. Values without a mark were called inactive. Activity calls are given as the source filed them. Calls follow the shape of the dose curve; as a rule, active = well fitted inhibition curve with a large enough effect; inconclusive = small, poorly fitted or top-dose-only effect; inactive = no such curve, though single readings can be large or run the other way.
# Assay: Confirmation assay for measurement of the activity of small molecule inhibitors on Zika virus induced Caspase-3 activity in human astrocytoma cells
# Details: SNB-19 ZIKV-induced caspase-3/7, luminescence, 6 h; series mostly up to 46.1 µM; activity change, negative = inhibition: at the top concentration
# From the text: National Center for Advancing Translational Sciences [NCATS] Johns Hopkins University School of Medicine Florida State University Assay Overview: Increase in the Caspase-3 activity indicates an activation of apoptosis cell death pathway caused by Zika virus infection in certain types of neuronal cells including human neural progenitor cells (hNPCs), astrocytes, and astrocytoma cell line (SNB-19). This cell-based caspase-3 activity assay measures the increased caspase-3 activity in the astrocytoma cell line (SNB-19) after a 6-hour Zika virus infection with a luminescence readout. A decrease in the luminescence signal in this assay by small molecule treatment indicates an inhibitory effect of that small molecule on the Zika virus induced caspase-3 activity that may correlate with its effect on reduction of Zika virus caused cell death.
# Assay Protocol Summary: The medium for SNB-19 cells is composed of RPMI 1640 (ATCC, Cat.# 30-2001), 10% fetal bovine serum (FBS) (GE healthcare Life Sciences, Cat.# SH30071.03), and 1% Pen/Strep (Gibco, Cat.# 15140-122). A Caspase-Glo 3/7 assay kit (catalog number G8092; Promega, Madison, WI) was used to detect caspase-3 activity induced by Zika virus infection in human cells. The reagent mixture was reconstituted as described in the protocol from the manufacturer. Polystyrene tissue culture treated and PDL coated white plates were obtained from Greiner Bio-One (Monroe, NC). Cells were seeded in 384- or 1536-well assay plates and cultured at 37 C with 5% CO2 for 16 to 20 hours. The typical cell seeding density in the 1536-well plate assay is 250 cells/well in 3ul medium for SNB-19 cells in tissue culture treated plates. Compounds were added to cells and incubated for one hour before addition of ZIKV solution to cells (2 FFU/cell). After incubation at 37 C with 5% CO2 for 6 hours, the reagent mixture of Caspase-Glo 3/7 assay kit was added to each well, followed by incubation at room temperature for 30 minutes. The luminescence intensity of the assay plates was measured using a ViewLux plate reader (PerkinElmer). Data were normalized by using the cell-containing wells without ZIKV as a negative control (0% induction of caspase 3/7 activity) and wells containing ZIKV infected cells (Caspase-3 activity induced) as a positive control (100% induction of caspase 3 activity). The percentage inhibitions of the increased Caspase-3 activity by small molecule inhibitors were then calculated.
Structure (SMILES),"activity change, negative = inhibition",Potency
CC(C)[N+](C)(CCC(C(N)=O)(c1ccccc1)c1ccccc1)C(C)C,1.37%,
O=C1C=CC[C@@H]2[C@H]3CCCN4CCC[C@@H](CN12)[C@@H]34,18.5%,
O=c1c2ccccc2[se]n1-c1ccccc1,,17.3 µM (active)
Oc1ccc([C@H]2CNCc3c2ccc(O)c3O)cc1O,9.68%,
O=S(=O)(CC1CS1)c1ccc(Oc2ccccc2)cc1 (centres undefined),-24.8%,
COP(=S)(OC)SCN1C(=O)c2ccccc2C1=O,-5.52%,
S=C(SSC(=S)N1CCCCC1)N1CCCCC1,-16.3%,
Cc1ccc([N+](=O)[O-])[c]2c1[O][Hg]2,,10.9 µM (active)
COC1(CS(=O)c2ccccc2)CCN(CCc2c[nH]c3ccc(F)cc23)CC1 (centres undefined),12.7%,
O=C(Nc1ccc(Br)cc1)c1cc(Br)cc(Br)c1O,,6.9 µM (active)
CC(C)[C@H]1C(=O)N[C@H](CO)Cc2c[nH]c3cccc(c23)N1C,2.51%,
CC(C)N[C@@H]1CCn2c(=O)[nH]c3cccc(c32)[C@@H]1O,-1.27%,
CC(O)CN1CCN(CC(=O)[O-])CCN(CC(=O)[O-])CCN(CC(=O)[O-])CC1.[Gd+3] (centres undefined),11.9%,
O=C1CCC[C@@H]2[C@H]3CCCN4CCC[C@@H](CN12)[C@@H]34,1.01%,
